Experimental data as given in the supplement of paper PMC4466140.

These binders were tested against AgAbp1 (assay: SPOT peptide array binding signal intensity (averaged, normalized) (arbitrary units (background-subtracted, floor 0; scale differs between SH3 domains)); higher = stronger binding of the SH3 domain to the peptide).
Procedure, shortened: (§1)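 E. coli BL21(DE3) was used to express GST-fused SH3 domains from four yeast species, which were then purified on glutathione Sepharose. These were incubated at 10 μg/ml in TBS-based blocking buffer overnight at 4°C on cellulose membranes carrying synthetic 15-mer peptides, in which cysteines were replaced by serines. Binding signal is the replicate average of normalized, background-subtracted spot intensity, in arbitrary units that differ between domains.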

Binder | SPOT peptide array binding signal intensity
LPPPPPPPPPPPLPQ | 11

What follows are binders tested against AgBbc1 in the same assay as above.
Procedure, shortened: as §1

Binder | SPOT peptide array binding signal intensity
LPPPPPPPPPPPLPQ | 1.25

The binders below were run against AgBem1-D1 in the same assay as above.
Procedure, shortened: as §1

Binder | SPOT peptide array binding signal intensity
LPPPPPPPPPPPLPQ | ≤ 0

These binders were tested against AgBzz1-D1 in the same assay as above.
Procedure, shortened: as §1

Binder | SPOT peptide array binding signal intensity
LPPPPPPPPPPPLPQ | 42.5

These binders were tested against AgBzz1-D2 in the same assay as above.
Procedure, shortened: as §1

Binder | SPOT peptide array binding signal intensity
LPPPPPPPPPPPLPQ | 1

What follows are binders tested against AgCyk3 in the same assay as above.
Procedure, shortened: as §1

Binder | SPOT peptide array binding signal intensity
LPPPPPPPPPPPLPQ | 1

These binders were tested against AgFus1 in the same assay as above.
Procedure, shortened: as §1

Binder | SPOT peptide array binding signal intensity
LPPPPPPPPPPPLPQ | 3

What follows are binders tested against AgHof1 in the same assay as above.
Procedure, shortened: as §1

Binder | SPOT peptide array binding signal intensity
LPPPPPPPPPPPLPQ | 128

What follows are binders tested against AgHse1 in the same assay as above.
Procedure, shortened: as §1

Binder | SPOT peptide array binding signal intensity
LPPPPPPPPPPPLPQ | 21

What follows are binders tested against AgLsb1 in the same assay as above.
Procedure, shortened: as §1

Binder | SPOT peptide array binding signal intensity
LPPPPPPPPPPPLPQ | 1.5

Each binder was assayed against AgLsb4 in the same assay as above.
Procedure, shortened: as §1

Binder | SPOT peptide array binding signal intensity
LPPPPPPPPPPPLPQ | ≤ 0

The binders below were run against AgMyo5 in the same assay as above.
Procedure, shortened: as §1

Binder | SPOT peptide array binding signal intensity
LPPPPPPPPPPPLPQ | 640

The binders below were run against AgNbp2 in the same assay as above.
Procedure, shortened: as §1

Binder | SPOT peptide array binding signal intensity
LPPPPPPPPPPPLPQ | 28.5

What follows are binders tested against AgRvs167 in the same assay as above.
Procedure, shortened: as §1

Binder | SPOT peptide array binding signal intensity
LPPPPPPPPPPPLPQ | ≤ 0

The binders below were run against AgSho1 in the same assay as above.
Procedure, shortened: as §1

Binder | SPOT peptide array binding signal intensity
LPPPPPPPPPPPLPQ | ≤ 0

Each binder was assayed against AgSla1-D1-D2 in the same assay as above.
Procedure, shortened: as §1

Binder | SPOT peptide array binding signal intensity
LPPPPPPPPPPPLPQ | 4.5

These binders were tested against AgSla1-D3 in the same assay as above.
Procedure, shortened: as §1

Binder | SPOT peptide array binding signal intensity
LPPPPPPPPPPPLPQ | ≤ 0

These binders were tested against CaAbp1-D1 in the same assay as above.
Procedure, shortened: as §1

Binder | SPOT peptide array binding signal intensity
LPPPPPPPPPPPLPQ | 9

These binders were tested against CaAbp1-D2 in the same assay as above.
Procedure, shortened: as §1

Binder | SPOT peptide array binding signal intensity
LPPPPPPPPPPPLPQ | ≤ 0

These binders were tested against CaBbc1 in the same assay as above.
Procedure, shortened: as §1

Binder | SPOT peptide array binding signal intensity
LPPPPPPPPPPPLPQ | ≤ 0

What follows are binders tested against CaBem1-D1 in the same assay as above.
Procedure, shortened: as §1

Binder | SPOT peptide array binding signal intensity
LPPPPPPPPPPPLPQ | 3

The binders below were run against CaBzz1-D1 in the same assay as above.
Procedure, shortened: as §1

Binder | SPOT peptide array binding signal intensity
LPPPPPPPPPPPLPQ | 1990

These binders were tested against CaBzz1-D2 in the same assay as above.
Procedure, shortened: as §1

Binder | SPOT peptide array binding signal intensity
LPPPPPPPPPPPLPQ | 495

What follows are binders tested against CaCyk3 in the same assay as above.
Procedure, shortened: as §1

Binder | SPOT peptide array binding signal intensity
LPPPPPPPPPPPLPQ | ≤ 0

The binders below were run against CaFus1 in the same assay as above.
Procedure, shortened: as §1

Binder | SPOT peptide array binding signal intensity
LPPPPPPPPPPPLPQ | ≤ 0

These binders were tested against CaHof1 in the same assay as above.
Procedure, shortened: as §1

Binder | SPOT peptide array binding signal intensity
LPPPPPPPPPPPLPQ | ≤ 0

The binders below were run against CaHse1 in the same assay as above.
Procedure, shortened: as §1

Binder | SPOT peptide array binding signal intensity
LPPPPPPPPPPPLPQ | 5.75

These binders were tested against CaLsb1 in the same assay as above.
Procedure, shortened: as §1

Binder | SPOT peptide array binding signal intensity
LPPPPPPPPPPPLPQ | ≤ 0

What follows are binders tested against CaLsb4 in the same assay as above.
Procedure, shortened: as §1

Binder | SPOT peptide array binding signal intensity
LPPPPPPPPPPPLPQ | ≤ 0

These binders were tested against CaMyo5 in the same assay as above.
Procedure, shortened: as §1

Binder | SPOT peptide array binding signal intensity
LPPPPPPPPPPPLPQ | 182

What follows are binders tested against CaNbp2 in the same assay as above.
Procedure, shortened: as §1

Binder | SPOT peptide array binding signal intensity
LPPPPPPPPPPPLPQ | 10

These binders were tested against CaRvs167 in the same assay as above.
Procedure, shortened: as §1

Binder | SPOT peptide array binding signal intensity
LPPPPPPPPPPPLPQ | ≤ 0

What follows are binders tested against CaRvs167-3 in the same assay as above.
Procedure, shortened: as §1

Binder | SPOT peptide array binding signal intensity
LPPPPPPPPPPPLPQ | 0.5

What follows are binders tested against CaSho1 in the same assay as above.
Procedure, shortened: as §1

Binder | SPOT peptide array binding signal intensity
LPPPPPPPPPPPLPQ | 4.5

Each binder was assayed against CaSla1-D1-D2 in the same assay as above.
Procedure, shortened: as §1

Binder | SPOT peptide array binding signal intensity
LPPPPPPPPPPPLPQ | 5.5

Each binder was assayed against CaSla1-D3 in the same assay as above.
Procedure, shortened: as §1

Binder | SPOT peptide array binding signal intensity
LPPPPPPPPPPPLPQ | 0.5

These binders were tested against ScAbp1 in the same assay as above.
Procedure, shortened: as §1

Binder | SPOT peptide array binding signal intensity
LPPPPPPPPPPPLPQ | 2.5

The binders below were run against ScBbc1 in the same assay as above.
Procedure, shortened: as §1

Binder | SPOT peptide array binding signal intensity
LPPPPPPPPPPPLPQ | 2.5

Each binder was assayed against ScBem1-D1 in the same assay as above.
Procedure, shortened: as §1

Binder | SPOT peptide array binding signal intensity
LPPPPPPPPPPPLPQ | ≤ 0

The binders below were run against ScBzz1-D1 in the same assay as above.
Procedure, shortened: as §1

Binder | SPOT peptide array binding signal intensity
LPPPPPPPPPPPLPQ | 16

Each binder was assayed against ScBzz1-D2 in the same assay as above.
Procedure, shortened: as §1

Binder | SPOT peptide array binding signal intensity
LPPPPPPPPPPPLPQ | 2

What follows are binders tested against ScCyk3 in the same assay as above.
Procedure, shortened: as §1

Binder | SPOT peptide array binding signal intensity
LPPPPPPPPPPPLPQ | 0.5

The binders below were run against ScFus1 in the same assay as above.
Procedure, shortened: as §1

Binder | SPOT peptide array binding signal intensity
LPPPPPPPPPPPLPQ | ≤ 0

The binders below were run against ScHof1 in the same assay as above.
Procedure, shortened: as §1

Binder | SPOT peptide array binding signal intensity
LPPPPPPPPPPPLPQ | 9.25

These binders were tested against ScHse1 in the same assay as above.
Procedure, shortened: as §1

Binder | SPOT peptide array binding signal intensity
LPPPPPPPPPPPLPQ | 23

These binders were tested against ScLsb1 in the same assay as above.
Procedure, shortened: as §1

Binder | SPOT peptide array binding signal intensity
LPPPPPPPPPPPLPQ | 0.5

These binders were tested against ScLsb2 in the same assay as above.
Procedure, shortened: as §1

Binder | SPOT peptide array binding signal intensity
LPPPPPPPPPPPLPQ | ≤ 0

These binders were tested against ScLsb3 in the same assay as above.
Procedure, shortened: as §1

Binder | SPOT peptide array binding signal intensity
LPPPPPPPPPPPLPQ | 54

The binders below were run against ScLsb4 in the same assay as above.
Procedure, shortened: as §1

Binder | SPOT peptide array binding signal intensity
LPPPPPPPPPPPLPQ | 1.5

Each binder was assayed against ScMyo3 in the same assay as above.
Procedure, shortened: as §1

Binder | SPOT peptide array binding signal intensity
LPPPPPPPPPPPLPQ | 1930

What follows are binders tested against ScMyo5 in the same assay as above.
Procedure, shortened: as §1

Binder | SPOT peptide array binding signal intensity
LPPPPPPPPPPPLPQ | 933

The binders below were run against ScNbp2 in the same assay as above.
Procedure, shortened: as §1

Binder | SPOT peptide array binding signal intensity
LPPPPPPPPPPPLPQ | 16

Each binder was assayed against ScPex13 in the same assay as above.
Procedure, shortened: as §1

Binder | SPOT peptide array binding signal intensity
LPPPPPPPPPPPLPQ | 41.8

These binders were tested against ScRvs167 in the same assay as above.
Procedure, shortened: as §1

Binder | SPOT peptide array binding signal intensity
LPPPPPPPPPPPLPQ | ≤ 0

The binders below were run against ScSho1 in the same assay as above.
Procedure, shortened: as §1

Binder | SPOT peptide array binding signal intensity
LPPPPPPPPPPPLPQ | ≤ 0

These binders were tested against ScSla1-D1-D2 in the same assay as above.
Procedure, shortened: as §1

Binder | SPOT peptide array binding signal intensity
LPPPPPPPPPPPLPQ | 16.5

These binders were tested against ScSla1-D3 in the same assay as above.
Procedure, shortened: as §1

Binder | SPOT peptide array binding signal intensity
LPPPPPPPPPPPLPQ | ≤ 0

Each binder was assayed against SpAbp1-D1 in the same assay as above.
Procedure, shortened: as §1

Binder | SPOT peptide array binding signal intensity
LPPPPPPPPPPPLPQ | 3

What follows are binders tested against SpBbc1 in the same assay as above.
Procedure, shortened: as §1

Binder | SPOT peptide array binding signal intensity
LPPPPPPPPPPPLPQ | 0.5

These binders were tested against SpBzz1-D1 in the same assay as above.
Procedure, shortened: as §1

Binder | SPOT peptide array binding signal intensity
LPPPPPPPPPPPLPQ | 4870

These binders were tested against SpBzz1-D2 in the same assay as above.
Procedure, shortened: as §1

Binder | SPOT peptide array binding signal intensity
LPPPPPPPPPPPLPQ | 7.5

What follows are binders tested against SpCyk3 in the same assay as above.
Procedure, shortened: as §1

Binder | SPOT peptide array binding signal intensity
LPPPPPPPPPPPLPQ | ≤ 0

These binders were tested against SpHof1 in the same assay as above.
Procedure, shortened: as §1

Binder | SPOT peptide array binding signal intensity
LPPPPPPPPPPPLPQ | ≤ 0

Each binder was assayed against SpHof1-2 in the same assay as above.
Procedure, shortened: as §1

Binder | SPOT peptide array binding signal intensity
LPPPPPPPPPPPLPQ | ≤ 0

What follows are binders tested against SpHof1-3 in the same assay as above.
Procedure, shortened: as §1

Binder | SPOT peptide array binding signal intensity
LPPPPPPPPPPPLPQ | 0.5

Each binder was assayed against SpHse1 in the same assay as above.
Procedure, shortened: as §1

Binder | SPOT peptide array binding signal intensity
LPPPPPPPPPPPLPQ | 2.25

What follows are binders tested against SpLsb1 in the same assay as above.
Procedure, shortened: as §1

Binder | SPOT peptide array binding signal intensity
LPPPPPPPPPPPLPQ | ≤ 0

These binders were tested against SpLsb4 in the same assay as above.
Procedure, shortened: as §1

Binder | SPOT peptide array binding signal intensity
LPPPPPPPPPPPLPQ | ≤ 0

The binders below were run against SpMyo1 in the same assay as above.
Procedure, shortened: as §1

Binder | SPOT peptide array binding signal intensity
LPPPPPPPPPPPLPQ | 1520

The binders below were run against SpNbp2 in the same assay as above.
Procedure, shortened: as §1

Binder | SPOT peptide array binding signal intensity
LPPPPPPPPPPPLPQ | 2

What follows are binders tested against SpPex13 in the same assay as above.
Procedure, shortened: as §1

Binder | SPOT peptide array binding signal intensity
LPPPPPPPPPPPLPQ | ≤ 0

Each binder was assayed against SpRvs167 in the same assay as above.
Procedure, shortened: as §1

Binder | SPOT peptide array binding signal intensity
LPPPPPPPPPPPLPQ | 5.33

What follows are binders tested against SpSla1-D1-D2 in the same assay as above.
Procedure, shortened: as §1

Binder | SPOT peptide array binding signal intensity
LPPPPPPPPPPPLPQ | 3

Each binder was assayed against SpSla1-D3 in the same assay as above.
Procedure, shortened: as §1

Binder | SPOT peptide array binding signal intensity
LPPPPPPPPPPPLPQ | ≤ 0
